High-throughput results from PubChem BioAssay.
This is one part of a sample in which hits are shown more often than they occur.
RE007 growth inh – less growth of the S. pombe RE007 Vpr strain | S. pombe RE007 Vpr strain, BacTiter-Glo ATP luminescence, 24 h | Potency, µM (highest dose often 92.2 µM), without a hit: at the top dose activity change, negative = less growth, most hits filed as inhibitors | 360,000 tested, 0.21% active | AID 651644; active means well fitted falling curve with a large enough effect; inconclusive means small, poorly fitted or top-dose-only effect; inactive means no such curve, though single readings can be large or run the other way; further: potency means the concentration at half of the fitted maximal effect; on the % scale 0 is the no-effect control and ±100 the full control effect; nearly all actives have a fitted effect of over 50% in size
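Fission yeast RE007 carrying one integrated HIV-1 vpr copy, seeded at OD 0.01 in PMG+AL medium with 23 nL pinned compound. Grown 24 h at 30 degrees; viability read by BacTiter-Glo luminescence after 5 min.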
TbPYK inhibitor – inhibitors of Trypanosoma brucei pyruvate kinase | AID 624173 | 410,000 tested, 0.12% active | Potency, µM (highest dose often 76.8 µM), inactives show at the top dose activity, negative = inhibition, most hits filed as inhibitors | Q57TT1 | TbPYK enzyme, Kinase-Glo Plus ATP luminescence, 45 min; further: potency means the concentration at half of the fitted maximal effect; on the % scale 0 is the no-effect control and ±100 the full control effect; nearly all actives have a fitted effect of over 50% in size
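Enzyme and substrate buffer are dispensed first and compound is pin-transferred. ADP at 130 uM final then starts the reaction, which runs 45 min at room temperature. Detection reagent is added for 10 min before luminescence is imaged.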
LmPK inhibitor – blocks Leishmania mexicana pyruvate kinase activity; purified LmPK, Kinase-Glo ATP luminescence, 1 h; Potency, µM (doses to about 57.5 µM), inactives show at the top dose activity change, negative = inhibition, hits mostly inhibitors; 290,000 tested, 0.37% active; further: potency means the concentration at half of the fitted maximal effect; on the % scale 0 is the no-effect control and ±100 the full control effect
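ATP generated from ADP (0.1 mM) and PEP (0.5 mM) by 0.1 nM LmPK over 1 h at room temperature (pH 7.2 imidazole buffer) was detected by coupled luciferase luminescence. Values were normalized to uninhibited and no-enzyme wells.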
FBPA Giardia inh – inhibitors of Giardia lamblia fructose-1,6-bisphosphate aldolase; A8B2U2; purified Giardia FBPA; Potency, µM (doses to about 59.6 µM), inactives show at the highest dose activity, negative = inhibition, usual class: inhibitors; 290,000 tested, 0.71% active; AID 2451; further: potency means the concentration at half of the fitted maximal effect; on the % scale 0 is the no-effect control and ±100 the full control effect; nearly all actives have a fitted effect of over 55% in size
Target sequence (A8B2U2 whole entry, looked up): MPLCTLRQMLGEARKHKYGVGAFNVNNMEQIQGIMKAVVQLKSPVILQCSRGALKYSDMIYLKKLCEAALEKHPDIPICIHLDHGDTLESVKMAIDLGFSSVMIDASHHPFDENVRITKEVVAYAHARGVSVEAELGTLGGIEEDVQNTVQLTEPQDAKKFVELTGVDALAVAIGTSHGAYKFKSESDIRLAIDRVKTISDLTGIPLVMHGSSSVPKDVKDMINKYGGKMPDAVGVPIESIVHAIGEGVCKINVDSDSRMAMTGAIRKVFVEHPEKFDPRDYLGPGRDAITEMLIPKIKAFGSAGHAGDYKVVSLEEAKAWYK
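40 nM FBPA preincubated 10 min at RT with compound (up to 57.5 uM final), then substrate plus GAPDH/TPI/NAD/arsenate coupling and diaphorase/resazurin added. Fluorescence read after 20 min at RT, 525/598 nm.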
Shiga toxin inh – Shiga toxin inhibition | Vero cells, Shiga toxin protein synthesis inhibition reporter | 290,000 tested, 9.2% active | inhibition, % at 38.7 µM; in the data active means inhibition mostly above about 28%, no sharp cut-off; inactive means mostly below about 43%; further: 0% is about no effect
Cycloheximide cs – affects cycloheximide protein synthesis inhibition readout, counter-screen; max response, %; cell reporter, cycloheximide protein synthesis inhibition counterscreen; 300,000 tested, 12% active; AID 2314; in the data active means max response mostly above about 13%, no sharp cut-off; inactive means mostly below about 14%; further: read at 38.3 µM for the half of the compounds with a filed dose; 0% is about no effect
* = called active by the depositor; [ ] = dose if it differs, or a comment. Unless noted, the call rests on the fitted dose curve; in most records, active means well fitted curve in the direction sought with a large enough effect; inconclusive means small, poorly fitted or top-dose-only effect, or another doubt; inactive means no such curve, though single readings can be large; an effect the other way counts as inactive or inconclusive.

`COc1ccc(NC(=O)C2CCN(S(=O)(=O)c3cn(C)nc3C)CC2)cc1` gave RE007 growth inh -9%, TbPYK inhibitor -2%, LmPK inhibitor 0%, Shiga toxin inh -13 and Cycloheximide cs 0.
O=C(/C=C/c1ccco1)Nc1ccc(N2CCCC2)cc1 was read as RE007 growth inh 3%, TbPYK inhibitor -23%, LmPK inhibitor -17%, FBPA Giardia inh 1%, Shiga toxin inh 66* and Cycloheximide cs 68*.
`Cc1cc(NS(=O)(=O)c2ccc(NC(=O)c3ccc(Cl)nc3)cc2)nc(C)n1` gave RE007 growth inh -3% and TbPYK inhibitor -6%.
`CN(C)S(=O)(=O)c1cccc(NC(=S)N/N=C/C2CC=CCC2)c1` (configuration not stated) gave RE007 growth inh -2%, TbPYK inhibitor inconclusive, LmPK inhibitor -10%, FBPA Giardia inh -5%, Shiga toxin inh -3 and Cycloheximide cs 9.
Screening Cc1nc(N2CCCCC2)sc1C(=O)c1cccc([N+](=O)[O-])c1 returned RE007 growth inh 6%, TbPYK inhibitor 2%, LmPK inhibitor 1%, FBPA Giardia inh -8%, Shiga toxin inh 84* and Cycloheximide cs 37*.
Screening CC(C)(C)c1ccc(C(=O)n2cnc3ccccc32)cc1 returned RE007 growth inh -13%, TbPYK inhibitor 3%, LmPK inhibitor -6%, FBPA Giardia inh -2%, Shiga toxin inh 64* and Cycloheximide cs 30*.
`CC1=C(C(=O)Nc2ccccn2)C(c2ccc(Cl)cc2Cl)NC(=S)N1` (configuration not stated) gave RE007 growth inh -17%, TbPYK inhibitor -1%, LmPK inhibitor -3%, FBPA Giardia inh 0%, Shiga toxin inh 111* and Cycloheximide cs 35*.
CCOc1ccccc1CN1CCN(S(=O)(=O)c2ccccc2)CC1 was read as TbPYK inhibitor 8%.
For CCOc1ccc(N2CC(NC(=O)c3ccc4c(c3)OCO4)CC2=O)cc1 (configuration not stated) the results were TbPYK inhibitor 19%.
`CCc1ccccc1NC(=O)Nc1ccsc1C(=O)OC` gave RE007 growth inh 4%, TbPYK inhibitor 0%, LmPK inhibitor 6%, FBPA Giardia inh 6%, Shiga toxin inh 28 and Cycloheximide cs 13.
`CC(C)CCN1CCc2nc(-c3ccccc3)c3c(c2C1)COC(C)C3` (configuration not stated) gave FBPA Giardia inh -13%[12.9 µM].
Screening Cc1onc(C(=O)Nc2ccc(OC(F)(F)F)cc2)c1[N+](=O)[O-] returned RE007 growth inh -4%, TbPYK inhibitor 1%, LmPK inhibitor -1%, Shiga toxin inh 89* and Cycloheximide cs 57*.
`COc1ccc(NC(=O)C2CCCCN2S(=O)(=O)c2ccccc2)cc1S(=O)(=O)N1CCOCC1` (configuration not stated) gave RE007 growth inh -8% and TbPYK inhibitor 1%.
`Cc1ccc(Nc2nc(/N=C/N(C)C)n[nH]2)cc1C` gave RE007 growth inh 2%, TbPYK inhibitor -1%, LmPK inhibitor -7%, FBPA Giardia inh 0%, Shiga toxin inh 86* and Cycloheximide cs 51*.
For C/C(=N/NC(=O)c1ccoc1C)c1ccc(N2CCOCC2)cc1 the results were RE007 growth inh -23%, TbPYK inhibitor -3%, LmPK inhibitor 0%, FBPA Giardia inh 2%, Shiga toxin inh 115* and Cycloheximide cs 62*.
`O=C(O)CNC(=O)/C=C/c1c(Cl)cccc1Cl` gave RE007 growth inh 2%, TbPYK inhibitor 0%, LmPK inhibitor -8%, FBPA Giardia inh 4%, Shiga toxin inh 22 and Cycloheximide cs 10.
CCC(NC(=O)c1cc(COc2ccc(OC)cc2Cl)on1)c1ccncc1 (configuration not stated) was read as RE007 growth inh -23%, TbPYK inhibitor -2%, LmPK inhibitor -11%, Shiga toxin inh 63 and Cycloheximide cs 64*.
